# Experiments:
# Test in all cases: DAPPL (digital affinity profiling via proximity ligation, sequencing); 10 mM Tris-HCl pH 7.5, 50 mM NaCl, 1 mM DTT, 4% glycerol, room temperature, 30 min; GST-TFs on glutathione beads, 16-mer random dsDNA library, 0.1% formaldehyde crosslink after washing; high values mean tight binding
# FLI1 = target: T1, FLI1 (Homo sapiens, UniProt Q01543 1-452); conditions: protein: recombinant; tags: N-terminal GST; dsDNA, one strand shown
# T1 sequence: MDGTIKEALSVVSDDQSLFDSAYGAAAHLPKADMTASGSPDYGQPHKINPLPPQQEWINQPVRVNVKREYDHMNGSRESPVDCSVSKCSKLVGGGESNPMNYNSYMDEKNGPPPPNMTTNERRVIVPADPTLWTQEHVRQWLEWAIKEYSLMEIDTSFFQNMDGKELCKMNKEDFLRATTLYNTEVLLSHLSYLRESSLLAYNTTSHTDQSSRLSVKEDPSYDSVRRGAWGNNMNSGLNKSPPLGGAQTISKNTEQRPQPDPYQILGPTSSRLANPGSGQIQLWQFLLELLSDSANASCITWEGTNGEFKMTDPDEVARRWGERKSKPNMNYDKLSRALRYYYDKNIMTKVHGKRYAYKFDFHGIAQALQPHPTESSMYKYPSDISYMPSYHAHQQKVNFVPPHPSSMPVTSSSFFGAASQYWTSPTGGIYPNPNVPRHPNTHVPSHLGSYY
# In short: (§1)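 A tag-only sample was pooled with DNA-barcoded human transcription factors that had been expressed in yeast as GST fusions and captured on glutathione beads. The pools were incubated for 30 min at room temperature with 200 nmole of a random double-stranded 16-mer DNA library in Tris/NaCl/DTT/glycerol buffer, then washed, crosslinked with 0.1% formaldehyde, proximity-ligated (BsaI/T4 ligase, 1 h, 37 °C), PCR-amplified and sequenced on an Illumina NextSeq500. Binding signal is each hexamer's read frequency for a factor divided by its frequency for the tag-only sample.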
# ELK1 = target: T2, ELK1 (Homo sapiens, UniProt P19419 1-428); conditions: protein: recombinant; tags: N-terminal GST; dsDNA, one strand shown
# T2 sequence: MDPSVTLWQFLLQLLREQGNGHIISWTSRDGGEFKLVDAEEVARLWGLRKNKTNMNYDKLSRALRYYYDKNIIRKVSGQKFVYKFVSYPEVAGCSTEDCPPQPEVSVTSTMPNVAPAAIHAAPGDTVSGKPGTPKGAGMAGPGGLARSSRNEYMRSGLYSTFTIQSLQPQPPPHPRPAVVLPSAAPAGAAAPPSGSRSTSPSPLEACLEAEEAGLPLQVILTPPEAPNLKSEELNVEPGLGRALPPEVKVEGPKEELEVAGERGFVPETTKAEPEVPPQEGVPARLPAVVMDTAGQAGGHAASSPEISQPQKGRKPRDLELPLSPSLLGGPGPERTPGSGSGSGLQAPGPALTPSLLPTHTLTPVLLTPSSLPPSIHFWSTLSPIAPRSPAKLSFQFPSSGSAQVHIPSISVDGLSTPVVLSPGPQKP
# In short: as §1
# GABPA = target: T3, GABPA (Homo sapiens, UniProt Q06546 1-454); conditions: protein: recombinant; tags: N-terminal GST; dsDNA, one strand shown
# T3 sequence: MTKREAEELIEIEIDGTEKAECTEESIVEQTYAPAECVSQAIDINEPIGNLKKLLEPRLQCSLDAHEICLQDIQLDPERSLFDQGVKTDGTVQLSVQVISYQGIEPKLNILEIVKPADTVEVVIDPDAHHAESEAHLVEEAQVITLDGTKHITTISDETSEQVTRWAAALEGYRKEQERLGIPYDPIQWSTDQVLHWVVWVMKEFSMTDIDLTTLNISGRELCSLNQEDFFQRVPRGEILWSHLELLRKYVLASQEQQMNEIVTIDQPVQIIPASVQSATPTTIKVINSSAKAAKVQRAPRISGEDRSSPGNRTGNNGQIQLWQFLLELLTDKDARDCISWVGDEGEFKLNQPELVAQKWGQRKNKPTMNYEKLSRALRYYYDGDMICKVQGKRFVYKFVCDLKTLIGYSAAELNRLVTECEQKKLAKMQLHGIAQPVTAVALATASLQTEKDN
# In short: as §1
# ERG = target: T4, ERG (Homo sapiens, UniProt P11308 1-479); conditions: protein: recombinant; tags: N-terminal GST; dsDNA, one strand shown
# T4 sequence: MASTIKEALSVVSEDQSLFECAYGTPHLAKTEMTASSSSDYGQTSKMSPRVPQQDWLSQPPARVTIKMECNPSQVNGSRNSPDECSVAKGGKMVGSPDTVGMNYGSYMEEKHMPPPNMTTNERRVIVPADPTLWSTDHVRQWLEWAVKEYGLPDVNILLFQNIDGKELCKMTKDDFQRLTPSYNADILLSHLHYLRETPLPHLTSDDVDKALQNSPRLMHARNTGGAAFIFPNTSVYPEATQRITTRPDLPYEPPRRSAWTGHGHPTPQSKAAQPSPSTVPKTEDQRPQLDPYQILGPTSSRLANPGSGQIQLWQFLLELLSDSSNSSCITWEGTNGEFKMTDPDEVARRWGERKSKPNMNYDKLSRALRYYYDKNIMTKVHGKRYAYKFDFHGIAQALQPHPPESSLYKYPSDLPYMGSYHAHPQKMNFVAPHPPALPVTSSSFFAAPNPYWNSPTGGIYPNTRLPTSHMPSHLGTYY
# In short: as §1
# ELF1 = ELF1 (Homo sapiens, UniProt P32519 1-619); conditions: protein: recombinant; tags: N-terminal GST; dsDNA, one strand shown
# In short: as §1
# EHF = target: T5, EHF (Homo sapiens, UniProt Q9NZC4 1-300); conditions: protein: recombinant; tags: N-terminal GST; dsDNA, one strand shown
# T5 sequence: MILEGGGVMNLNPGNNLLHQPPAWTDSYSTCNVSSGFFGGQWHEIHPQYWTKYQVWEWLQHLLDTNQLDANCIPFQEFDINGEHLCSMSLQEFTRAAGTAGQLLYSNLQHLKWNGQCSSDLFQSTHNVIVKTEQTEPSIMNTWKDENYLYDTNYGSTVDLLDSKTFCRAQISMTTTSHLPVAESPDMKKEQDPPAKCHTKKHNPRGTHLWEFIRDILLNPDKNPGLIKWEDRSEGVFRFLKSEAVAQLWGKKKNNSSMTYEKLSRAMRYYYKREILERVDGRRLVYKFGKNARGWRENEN
# In short: as §1
# SPI1 = SPI1 (Homo sapiens, UniProt P17947 1-270); conditions: protein: recombinant; tags: N-terminal GST; dsDNA, one strand shown
# In short: as §1
# SPIB = SPIB (Homo sapiens, UniProt Q01892 1-262); conditions: protein: recombinant; tags: N-terminal GST; dsDNA, one strand shown
# In short: as §1
# ELK3 = target: T6, ELK3 (Homo sapiens, UniProt P41970 1-407); conditions: protein: recombinant; tags: N-terminal GST; dsDNA, one strand shown
# T6 sequence: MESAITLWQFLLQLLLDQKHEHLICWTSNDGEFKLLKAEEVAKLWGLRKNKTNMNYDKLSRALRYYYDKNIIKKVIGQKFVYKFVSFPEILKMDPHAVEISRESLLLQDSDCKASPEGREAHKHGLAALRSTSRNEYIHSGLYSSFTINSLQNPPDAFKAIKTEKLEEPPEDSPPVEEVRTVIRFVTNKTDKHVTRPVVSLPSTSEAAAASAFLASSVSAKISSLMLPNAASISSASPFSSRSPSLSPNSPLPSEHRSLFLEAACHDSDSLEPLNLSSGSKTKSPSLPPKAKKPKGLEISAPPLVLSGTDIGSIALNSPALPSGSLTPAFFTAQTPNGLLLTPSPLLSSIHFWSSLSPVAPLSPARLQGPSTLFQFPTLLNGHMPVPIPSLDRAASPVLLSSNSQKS
# In short: as §1
# FEV = target: T7, FEV (Homo sapiens, UniProt Q99581 1-238); conditions: protein: recombinant; tags: N-terminal GST; dsDNA, one strand shown
# T7 sequence: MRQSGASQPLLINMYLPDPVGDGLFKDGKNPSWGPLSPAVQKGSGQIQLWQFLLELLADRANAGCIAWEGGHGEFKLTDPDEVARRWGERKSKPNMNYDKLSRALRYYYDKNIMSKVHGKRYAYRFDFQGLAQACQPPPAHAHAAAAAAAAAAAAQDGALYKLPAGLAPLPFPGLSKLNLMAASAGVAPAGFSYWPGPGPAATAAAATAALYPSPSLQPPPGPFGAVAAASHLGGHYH
# In short: as §1
# ETV5 = ETV5 (Homo sapiens, UniProt P41161 1-510); conditions: protein: recombinant; tags: N-terminal GST; dsDNA, one strand shown
# In short: as §1
# HSF1 = HSF1 (Homo sapiens, UniProt Q00613 1-529); conditions: protein: recombinant; tags: N-terminal GST; chain copies: 3; dsDNA, one strand shown
# In short: as §1
# SPIC = target: T8, SPIC (Homo sapiens, UniProt Q8N5J4 1-248); conditions: protein: recombinant; tags: N-terminal GST; dsDNA, one strand shown
# T8 sequence: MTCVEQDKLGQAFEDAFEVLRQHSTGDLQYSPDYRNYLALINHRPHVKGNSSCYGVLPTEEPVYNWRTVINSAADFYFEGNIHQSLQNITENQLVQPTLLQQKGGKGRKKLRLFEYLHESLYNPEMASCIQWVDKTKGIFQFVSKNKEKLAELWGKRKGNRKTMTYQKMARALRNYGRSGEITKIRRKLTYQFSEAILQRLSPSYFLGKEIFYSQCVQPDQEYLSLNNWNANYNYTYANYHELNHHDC
# In short: as §1
# ELF4 = ELF4 (Homo sapiens, UniProt Q99607 1-663); conditions: protein: recombinant; tags: N-terminal GST; dsDNA, one strand shown
# In short: as §1
# ELK4 = target: T9, ELK4 (Homo sapiens, UniProt P28324-2 1-405); conditions: protein: recombinant; tags: N-terminal GST; dsDNA, one strand shown
# T9 sequence: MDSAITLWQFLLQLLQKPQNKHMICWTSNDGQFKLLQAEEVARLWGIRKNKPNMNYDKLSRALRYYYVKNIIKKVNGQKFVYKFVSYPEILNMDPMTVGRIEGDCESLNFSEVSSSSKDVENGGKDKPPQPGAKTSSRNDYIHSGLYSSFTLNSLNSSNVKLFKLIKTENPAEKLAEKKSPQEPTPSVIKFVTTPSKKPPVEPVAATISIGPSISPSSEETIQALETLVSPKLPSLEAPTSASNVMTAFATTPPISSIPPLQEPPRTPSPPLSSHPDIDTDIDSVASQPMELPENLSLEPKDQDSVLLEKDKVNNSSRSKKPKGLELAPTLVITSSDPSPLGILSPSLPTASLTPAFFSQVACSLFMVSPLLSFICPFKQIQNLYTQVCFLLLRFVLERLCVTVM
# In short: as §1
# ETV2 = target: T10, ETV2 (Homo sapiens, UniProt O00321 1-342); conditions: protein: recombinant; tags: N-terminal GST; dsDNA, one strand shown
# T10 sequence: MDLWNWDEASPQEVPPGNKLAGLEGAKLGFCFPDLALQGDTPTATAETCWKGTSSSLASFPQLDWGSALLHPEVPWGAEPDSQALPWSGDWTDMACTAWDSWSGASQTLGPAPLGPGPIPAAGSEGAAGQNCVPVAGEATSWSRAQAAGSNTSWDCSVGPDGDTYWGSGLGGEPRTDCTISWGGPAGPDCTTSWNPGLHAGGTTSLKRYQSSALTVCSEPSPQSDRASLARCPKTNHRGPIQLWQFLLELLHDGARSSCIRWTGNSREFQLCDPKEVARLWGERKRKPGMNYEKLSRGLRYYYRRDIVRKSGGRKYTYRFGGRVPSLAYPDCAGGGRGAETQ
# In short: as §1
# ELF3 = target: T11, ELF3 (Homo sapiens, UniProt P78545 1-371); conditions: protein: recombinant; tags: N-terminal GST; dsDNA, one strand shown
# T11 sequence: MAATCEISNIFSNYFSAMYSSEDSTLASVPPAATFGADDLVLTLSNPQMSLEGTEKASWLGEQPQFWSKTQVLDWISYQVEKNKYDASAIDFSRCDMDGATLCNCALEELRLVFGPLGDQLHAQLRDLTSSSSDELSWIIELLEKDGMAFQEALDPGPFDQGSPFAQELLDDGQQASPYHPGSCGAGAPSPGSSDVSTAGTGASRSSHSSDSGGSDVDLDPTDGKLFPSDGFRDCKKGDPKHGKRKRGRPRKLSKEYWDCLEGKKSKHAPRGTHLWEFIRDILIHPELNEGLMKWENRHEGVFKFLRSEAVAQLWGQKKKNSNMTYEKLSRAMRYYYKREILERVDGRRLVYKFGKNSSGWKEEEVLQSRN
# In short: as §1
# CRX = CRX (Homo sapiens, UniProt O43186 1-299); conditions: protein: recombinant; tags: N-terminal GST; dsDNA, one strand shown
# In short: as §1
# ETV1 = ETV1 (Homo sapiens, UniProt P50549 1-477); conditions: protein: recombinant; tags: N-terminal GST; dsDNA, one strand shown
# In short: as §1
# SPIB, sequence (Q01892 whole entry): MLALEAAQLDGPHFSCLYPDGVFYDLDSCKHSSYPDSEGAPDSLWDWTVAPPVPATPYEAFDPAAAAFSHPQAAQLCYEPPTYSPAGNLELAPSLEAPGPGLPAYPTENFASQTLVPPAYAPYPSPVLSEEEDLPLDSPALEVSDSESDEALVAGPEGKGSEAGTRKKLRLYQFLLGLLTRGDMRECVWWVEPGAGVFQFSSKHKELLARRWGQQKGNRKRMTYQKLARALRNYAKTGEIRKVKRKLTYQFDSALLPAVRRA
# ELF1, sequence (P32519 whole entry): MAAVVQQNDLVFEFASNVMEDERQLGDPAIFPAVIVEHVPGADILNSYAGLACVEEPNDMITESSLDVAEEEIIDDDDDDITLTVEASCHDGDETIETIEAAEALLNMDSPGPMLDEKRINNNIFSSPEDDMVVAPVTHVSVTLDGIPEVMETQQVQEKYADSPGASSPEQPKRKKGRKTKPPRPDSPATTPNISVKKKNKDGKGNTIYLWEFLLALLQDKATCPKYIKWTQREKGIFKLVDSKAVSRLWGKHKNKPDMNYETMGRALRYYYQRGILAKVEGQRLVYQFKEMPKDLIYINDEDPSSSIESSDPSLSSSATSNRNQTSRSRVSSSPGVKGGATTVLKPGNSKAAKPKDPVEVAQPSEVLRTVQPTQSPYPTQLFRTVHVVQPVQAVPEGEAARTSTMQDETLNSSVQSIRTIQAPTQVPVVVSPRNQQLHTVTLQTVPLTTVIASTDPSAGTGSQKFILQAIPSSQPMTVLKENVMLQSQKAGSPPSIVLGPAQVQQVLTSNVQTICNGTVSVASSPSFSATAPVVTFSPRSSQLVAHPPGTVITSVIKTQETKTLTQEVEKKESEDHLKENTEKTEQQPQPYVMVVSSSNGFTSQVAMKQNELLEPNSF
# ETV1, sequence (P50549 whole entry): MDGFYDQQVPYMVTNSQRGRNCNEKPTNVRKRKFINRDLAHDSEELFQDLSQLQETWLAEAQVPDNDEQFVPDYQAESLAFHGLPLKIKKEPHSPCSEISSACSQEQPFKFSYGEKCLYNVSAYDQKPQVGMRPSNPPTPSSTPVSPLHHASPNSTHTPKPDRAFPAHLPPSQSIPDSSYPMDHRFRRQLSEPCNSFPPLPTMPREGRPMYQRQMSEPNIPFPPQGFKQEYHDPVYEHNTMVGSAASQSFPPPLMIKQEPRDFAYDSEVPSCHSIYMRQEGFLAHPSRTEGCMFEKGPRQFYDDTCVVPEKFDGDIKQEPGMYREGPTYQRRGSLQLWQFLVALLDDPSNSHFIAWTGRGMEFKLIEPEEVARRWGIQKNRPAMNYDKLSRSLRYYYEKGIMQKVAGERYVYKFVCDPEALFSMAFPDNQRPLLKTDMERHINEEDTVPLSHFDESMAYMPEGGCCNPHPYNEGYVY
# ELF4, sequence (Q99607 whole entry): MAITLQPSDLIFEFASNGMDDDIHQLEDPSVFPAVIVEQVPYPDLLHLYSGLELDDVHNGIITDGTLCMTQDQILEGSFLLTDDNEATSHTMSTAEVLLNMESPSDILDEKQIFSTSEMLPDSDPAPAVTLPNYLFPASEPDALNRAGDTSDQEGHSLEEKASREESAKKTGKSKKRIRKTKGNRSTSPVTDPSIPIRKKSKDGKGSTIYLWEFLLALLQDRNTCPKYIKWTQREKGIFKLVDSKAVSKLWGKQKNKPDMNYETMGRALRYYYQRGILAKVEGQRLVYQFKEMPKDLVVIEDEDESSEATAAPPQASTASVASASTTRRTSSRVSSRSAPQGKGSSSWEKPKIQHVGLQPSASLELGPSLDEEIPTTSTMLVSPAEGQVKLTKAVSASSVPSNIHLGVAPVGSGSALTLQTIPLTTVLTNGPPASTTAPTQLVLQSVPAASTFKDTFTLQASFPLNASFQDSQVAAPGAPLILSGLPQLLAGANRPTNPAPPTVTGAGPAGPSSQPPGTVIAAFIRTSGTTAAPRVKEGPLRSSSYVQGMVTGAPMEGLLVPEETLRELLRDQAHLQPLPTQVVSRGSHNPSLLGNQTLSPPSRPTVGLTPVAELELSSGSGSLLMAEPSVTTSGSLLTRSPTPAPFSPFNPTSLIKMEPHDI
# CRX, sequence (O43186 whole entry): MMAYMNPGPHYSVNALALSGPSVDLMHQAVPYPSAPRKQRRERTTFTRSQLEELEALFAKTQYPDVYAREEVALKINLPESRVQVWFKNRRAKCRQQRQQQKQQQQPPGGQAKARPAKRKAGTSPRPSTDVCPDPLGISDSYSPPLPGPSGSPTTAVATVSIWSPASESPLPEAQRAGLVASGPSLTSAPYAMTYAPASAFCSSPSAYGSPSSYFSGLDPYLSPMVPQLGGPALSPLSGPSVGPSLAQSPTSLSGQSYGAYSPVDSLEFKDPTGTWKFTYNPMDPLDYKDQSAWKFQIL
# ETV5, sequence (P41161 whole entry): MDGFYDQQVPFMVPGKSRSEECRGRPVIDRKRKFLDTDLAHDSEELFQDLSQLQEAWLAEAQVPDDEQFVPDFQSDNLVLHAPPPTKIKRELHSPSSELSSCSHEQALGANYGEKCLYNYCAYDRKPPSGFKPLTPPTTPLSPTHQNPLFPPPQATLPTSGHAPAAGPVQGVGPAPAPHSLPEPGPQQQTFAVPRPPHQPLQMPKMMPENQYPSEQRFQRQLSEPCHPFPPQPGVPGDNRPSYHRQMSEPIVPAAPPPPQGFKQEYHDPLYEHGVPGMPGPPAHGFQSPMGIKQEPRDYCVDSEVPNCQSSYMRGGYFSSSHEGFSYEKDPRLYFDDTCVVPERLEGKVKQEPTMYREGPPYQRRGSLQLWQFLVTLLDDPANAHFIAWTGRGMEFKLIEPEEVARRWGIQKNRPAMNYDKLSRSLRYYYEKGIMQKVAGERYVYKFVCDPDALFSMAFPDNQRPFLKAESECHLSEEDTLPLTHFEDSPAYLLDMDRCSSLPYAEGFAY
# HSF1, sequence (Q00613 whole entry): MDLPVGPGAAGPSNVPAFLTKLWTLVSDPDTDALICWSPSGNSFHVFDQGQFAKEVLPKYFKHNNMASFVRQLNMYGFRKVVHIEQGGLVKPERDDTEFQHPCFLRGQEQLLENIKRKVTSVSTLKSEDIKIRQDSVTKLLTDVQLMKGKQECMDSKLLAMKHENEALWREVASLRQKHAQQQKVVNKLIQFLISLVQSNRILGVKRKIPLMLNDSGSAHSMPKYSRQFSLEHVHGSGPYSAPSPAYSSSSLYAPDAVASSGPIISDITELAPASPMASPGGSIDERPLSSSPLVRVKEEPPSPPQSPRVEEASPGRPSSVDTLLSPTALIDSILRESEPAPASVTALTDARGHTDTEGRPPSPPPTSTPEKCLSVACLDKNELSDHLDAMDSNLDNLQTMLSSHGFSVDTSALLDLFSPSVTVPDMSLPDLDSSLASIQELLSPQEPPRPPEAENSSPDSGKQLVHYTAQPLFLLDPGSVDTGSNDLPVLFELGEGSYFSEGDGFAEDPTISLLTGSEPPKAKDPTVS
sequence,measurement,setting,value
CTTTCT,binding signal,FLI1,"1.6 fold enrichment (6-mer frequency, TF over GST control)"
same,binding signal,ELK1,"1.6 fold enrichment (6-mer frequency, TF over GST control)"
same,binding signal,GABPA,"1.5 fold enrichment (6-mer frequency, TF over GST control)"
same,binding signal,ERG,"1.53 fold enrichment (6-mer frequency, TF over GST control)"
same,binding signal,ELF1,"1.55 fold enrichment (6-mer frequency, TF over GST control)"
same,binding signal,EHF,"1.53 fold enrichment (6-mer frequency, TF over GST control)"
same,binding signal,SPI1,"1.67 fold enrichment (6-mer frequency, TF over GST control)"
same,binding signal,SPIB,"1.48 fold enrichment (6-mer frequency, TF over GST control)"
same,binding signal,ELK3,"1.65 fold enrichment (6-mer frequency, TF over GST control)"
same,binding signal,FEV,"1.47 fold enrichment (6-mer frequency, TF over GST control)"
same,binding signal,ETV5,"1.52 fold enrichment (6-mer frequency, TF over GST control)"
same,binding signal,HSF1,"2.74 fold enrichment (6-mer frequency, TF over GST control)"
same,binding signal,SPIC,"1.67 fold enrichment (6-mer frequency, TF over GST control)"
same,binding signal,ELF4,"1.48 fold enrichment (6-mer frequency, TF over GST control)"
same,binding signal,ELK4,"1.54 fold enrichment (6-mer frequency, TF over GST control)"
same,binding signal,ETV2,"1.65 fold enrichment (6-mer frequency, TF over GST control)"
same,binding signal,ELF3,"1.73 fold enrichment (6-mer frequency, TF over GST control)"
same,binding signal,CRX,"1.76 fold enrichment (6-mer frequency, TF over GST control)"
same,binding signal,ETV1,"1.56 fold enrichment (6-mer frequency, TF over GST control)"

# From publication PMC7862700, “An all-to-all approach to the identification of sequence-specific readers for epigenetic DNA modifications on cytosine”
